Inconclusive results are not listed. Calls of active or inactive are those of the source. The call rests on the fitted dose curve; in most records, active means well fitted inhibition curve with a large enough effect; inconclusive means small, poorly fitted or top-dose-only effect; inactive means no such curve, though single readings can be large or run the other way.
Assay: Primary qHTS for small molecule stabilizers of the endoplasmic reticulum resident proteome: Secreted ER Calcium Modulated Protein (SERCaMP) assay (AID 1508630)
Conditions: SH-SY5Y GLuc-SERCaMP (Gaussia luciferase released on ER calcium loss) secretion, thapsigargin, luminescence; series mostly up to 38.4 µM
Procedure, shortened: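 GLuc-SERCaMP-expressing SH-SY5Y cells, pretreated 16 h with compound, are challenged with thapsigargin to empty ER calcium stores; after 4 h, coelenterazine is added directly to the medium and luminescence is imaged.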

Potency, inactive:
CCCCCCCCCCCCCCCC(=O)C1=C(O)C(CO)OC1=O (stereo not given)
COc1ccccc1/C=C\C(=O)OC[C@@H]1CCCN2CCCC[C@H]12
CC1NC(C(=O)O)Cc2c1[nH]c1ccccc21 (stereo not given)
COc1ccc([C@@H](C)C(=O)c2ccc(O)cc2O)cc1
O=C(O)C1CCC[C@@H]2[C@@H]3CC(CN12)[C@@H]1CCCCN1C3 (stereo not given in full)
COc1cc2c(cc1OC)-c1cc3cc(OC)c(OC)cc3c(=O)n1CC2
COc1cc2c(cc1OC)C(/C=C/c1ccc(OC)c(OC)c1OC)=NCC2
COc1ccc([C@@H]2[C@@H](O)[C@H](O)[C@@H](C)N2C)cc1OC
COc1c(C=O)c(=O)[nH]c2c(OC)cccc12
O=c1cc(-c2cc3ccccc3oc2=O)c2ccc(O)cc2o1
CC1OCC23CC[C@@]4(C)CCC(C)(C)C[C@H]4[C@]2(C)CCC12C3CC[C@@]1(C)C2C(=O)CC(=O)[C@@H]1C (stereo not given in full)
COc1c(CO)cc(CO)cc(CO)c1=O
COc1c(O)cc2c(=O)oc3c(OC)c(O)cc4c(=O)oc1c2c34
O=C1N[C@@H](Cc2c[nH]c3ccccc23)C(=O)N[C@H]1Cc1c[nH]c2ccccc12
COc1cc(=O)n(C)c2c(OCC3OC(C)(C)OC3(C)C)cccc12 (stereo not given)
O=c1[nH]c(-c2ccccc2O)nc2ccccc12
COc1c2c(cc3c1C(CC(O)C(C)C)N(C)CC3)OCO2 (stereo not given)
CC1=CC[C@@]2(CO)COC(c3ccccc3O)C1C2 (stereo not given in full)
C=C(C)C(=O)OC[C@@H]1CCC[N@+]2(C)CCCCC12 (stereo not given in full)
O=C1Nc2ccccc2C(=O)N2CCC[C@@H]12
CC(C)=CCn1cnc2c1c(=O)n(C)c(=O)n2C
C[C@@H]1C(=O)CC2C(C)(C)CCC[C@]2(C)[C@@]1(O)CCc1ccoc1 (stereo not given in full)
COc1cc2c(cc1OC)C1CCC3=C([C@H](C)OC3=O)N1CC2 (stereo not given in full)
CC1(C)Oc2ccc3ccc(=O)oc3c2CC1=O
COc1c2c(cc3c1C(NC(N)=O)[N+](C)(C)CC3)OCO2 (stereo not given)
c1cnc2c(-c3nccc4c3[nH]c3ccccc34)cccc2c1
COc1cccc(C(=O)CC2c3c(c(Br)c4c(c3OC)OCO4)CCN2C)c1 (stereo not given)
CC(=O)OC[C@@]12C(=O)[C@@H](O)[C@@H](C)[C@]3(C[C@@H](c4ccoc4)O[C@@H]3OC(C)=O)[C@H]1CCC[C@]21CO1
CC1=CC(=O)CC(C)(C)C1(O)/C=C/C(C)=C/C(=O)O (stereo not given)
COC(=O)N1c2ccccc2C23[C@@H]4CN5CCC[C@]6(CCC12C(O)(C6)C4=O)[C@H]53
CC(C)=CCCC1=CC[C@H](C(=O)O)[C@H](C(=O)O)C1
COC(=O)/C(=C1/OC(=O)C(c2ccccc2)=C1O)c1ccccc1
COc1cccc2c(=O)c3ccoc3n(C)c12
COc1ccccc1Oc1coc2cc(O)ccc2c1=O
CN(C)CCc1cc2c(c3c1ccc1ccccc13)OCO2
COc1ccc(/C=C2\NC(=O)[C@@H]3Cc4ccccc4CN3C2=O)cc1
COc1cc2c(cc1OC)C1N(CC2)C(=O)CCC12C(=O)CCCC2=O (stereo not given)
COc1cc(C)c(CC/C(C)=C/C=C/C(C)=O)c(C)c1C
CC1=NN(c2ccc([N+](=O)[O-])cc2)C(=O)C1[N+](=O)[O-] (stereo not given)
COc1ccc(C2c3cc(OC)c(OC)cc3Cc3c4cc(OC)c(OC)cc4cc[n+]32)cc1OC (stereo not given)
